Drawing on PubChem BioAssay (NCI), this text covers growth for eight molecules.

Common to all, as to assay: NCI-60 one-dose screen, 48 h (100 = growth as untreated, 0 = no growth, -100 = all killed)
What all share (details): 10 µM unless noted

For assay [1], the system named is SR leukemia.
Assay [2] relates to OVCAR-8 ovarian.
In assay [3] the test system is OVCAR-5 ovarian.
Assay [4] concerns OVCAR-4 ovarian.
In assay [5] the test system is SK-OV-3 ovarian.
The test system of assay [6] is IGROV1 ovarian.
Assay [7] relates to OVCAR-3 ovarian.
The subject of assay [8] is HS 578T breast.
Assay [9] relates to NCI/ADR-RES ovarian.
Assay [10] has as its system T-47D breast.
The subject of assay [11] is BT-549 breast.
Assay [12] concerns MDA-MB-435 melanoma.
The subject of assay [13] is SW-620 colon.
Assay [14] has as its system MCF7 breast.
In assay [15] the test system is HCC-2998 colon.
Assay [16] concerns KM12 colon.
In assay [17] the test system is HCT-116 colon.
The subject of assay [18] is RPMI-8226 leukemia.

Molecules are shown by their SMILES. Compounds without any hit were thinned out: in the full panel of roughly 83,000, 20% have a hit.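 Each cell line was grown in a 96-well plate and treated with one concentration of compound for 48 hours. Values below 10 were considered active.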 Values without a mark were called inactive. Active and inactive are the calls of the source.

For the molecule `O=S(O)c1cc(Cl)cc(Cl)c1OCc1ccccc1`, the growth in assay [1] was 92.6%; in [2], 97.6%; in assay [3], 99%; in [4], 113%; in [5] it was 102%; in assay [6] it was 109%. Further, the growth is 107% in assay [7]; 95.4% in [8]; 103% in assay [9]; 102% in assay [10]; 107% in assay [11]; 107% in assay [12]. Also, the growth was 107% in assay [13], 100% in assay [14], 102% in assay [15] and 105% in assay [16].

In the case of `N#CC1=C(N)Oc2c(sc3c(F)cccc23)C1c1ccc([N+](=O)[O-])cc1` (stereo not given), the growth in assay [1] is 5.1% (active); in [2] it was -21.6% (active); in [3], -14.6% (active); in [4], 15.1%; in [5], -7.03% (active); in assay [6], -26% (active). The growth was -55.1% (active) in assay [7]; -26.1% (active) in assay [8]; -14.2% (active) in assay [9]; -3.63% (active) in assay [10]; -48.3% (active) in [11]; -28.7% (active) in [12]. For the same molecule, the growth is -33.7% (active) in [13]; -18.1% (active) in assay [14]; -84.8% (active) in assay [17]; -40.8% (active) in assay [15]; -32.4% (active) in [16].

Turning to `O=C(CSc1nnnn1-c1ccccc1)Nc1ccc(Oc2ccccc2)cc1`, the growth in [18] is 117%; in assay [2], 97.3%; in assay [3], 92.2%; in assay [4] it was 101%; in assay [5], 102%; in assay [7], 100%. Further, the growth is 99.2% in assay [8]; 96.7% in assay [9]; 90.9% in assay [10]; 112% in assay [11]; 106% in [12]; 98.9% in assay [13]. For the same molecule, the growth in assay [14] was 102%; in assay [17], 104%; in [15], 100%; in assay [16], 99.4%.

With `c1cc(OCCN2CCCCCC2)ccc1CNc1ccc2nc(CCC3CCCCC3)[nH]c2c1`, the growth is 4.27% (active) in assay [18]; 65.6% in assay [2]; 79.5% in assay [3]; 51.4% in [4]; 82.3% in [5]; 43.2% in assay [6]. The growth in assay [7] was 77.3%; in assay [8] it was 65.2%; in assay [9], 66.9%; in [11], 76.5%; in assay [12], 40.6%; in [13] it was 28.8%. The growth in assay [14] is 5.67% (active); in [17], 22.9%; in assay [15], -4.87% (active); in assay [16] it was 65.6%.

With `COc1cc2ncnc(Nc3ccc(F)c(Cl)c3)c2cc1OCC(=O)N1CCOCC1`, the growth in assay [18] was 91%; in assay [2], 87.2%; in assay [3] it was 74.1%; in assay [5], 17.4%; in assay [6], 45.6%; in [7], 79.7%. Besides, the growth in assay [8] was 96.7%; in [9], 81.9%; in assay [11], 98.5%; in assay [12] it was 102%; in assay [13], 102%; in assay [14], 83.9%. The growth was 84% in assay [17], 94.3% in [15] and 94.4% in assay [16].

For the molecule `N#Cc1ccc(/C=C/c2cn(-c3ccccc3)nc2-c2cccc([N+](=O)[O-])c2)cc1`, the growth in [18] is 74.8%; in [2], 44.1%; in [3] it was 64.2%; in assay [4], 33.1%; in assay [5], 69.8%; in [6], 51.2%. Moreover, the growth is 70% in assay [7]; 76.2% in assay [8]; 62.8% in assay [9]; 75% in assay [10]; 40.5% in [11]; 61.2% in [12]. The growth in assay [14] is 58.7%; in assay [17], 30.1%; in assay [15], 82%; in [16], 65.7%.

For `COC(=O)c1c2c(c(C)[n+]([O-])c1C)C(=O)C(NCc1ccccc1)=CC2=O`, the growth was 37.3% in assay [18]; 5.27% (active) in assay [2]; 39.5% in assay [3]; -78.7% (active) in assay [4]; 88.8% in assay [5]; 8.63% (active) in assay [6]. Besides, the growth in assay [7] was 0.759% (active); in [8] it was 68.8%; in assay [9], 2.6% (active); in [10], 5.63% (active); in [11], 71.5%; in [12], -61.4% (active). The growth in [13] is 9.9% (active); in assay [14] it was -33.9% (active); in [17], 7.3% (active); in assay [15], 16.9%; in [16] it was 26.4%.

For `Nc1cc(Br)cc2c1[nH]c(=O)c1ccccc12`, the growth in assay [18] was 96.1%; in assay [2], 86.2%; in assay [3] it was 92.3%; in assay [4] it was 84.2%; in assay [5], 105%; in assay [6] it was 114%. The growth in [7] was 94.4%; in assay [8], 91.6%; in [9] it was 91.7%; in [10], 79.6%; in assay [11] it was 86.9%; in assay [12], 113%. In addition, the growth was 94.7% in [13]; 53.2% in assay [14]; 96.8% in [17]; 104% in assay [15]; 104% in assay [16].
